Assay [1] can be described thus: NCATS anti-infectives library activity on HEK293 viability as a counter-qHTS vs the C. elegans viability qHTS (AID 1745854).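 Also: HEK293 cells exposed to compounds for 24 hr before the viability read.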 A digest of the protocol:
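HEK293 cells (1,500/well) exposed 24 hr at 37C to 1:5 titrations, up to 41.7 uM final; counter-screen to a C. elegans viability qHTS. Viability by CellTiter-Glo luminescence after 10 min at room temperature; digitonin as control.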
A general note: Quantitative high-throughput screening tests each substance at several concentrations.

The target in assay [2] is Glutathione peroxidase 1 (Homo sapiens) (UniProt P07203). Briefly: Primary qHTS Assay for Inhibitors of Recombinant Selenoprotein Glutathione Peroxidase 1 (GPX1) (AID 1845191). Also: nearly all actives have a fitted effect of over 65% in size. A digest of the protocol:
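Recombinant GPX1 (10 nM final) was preincubated with compound for 30 min at room temperature, then reacted with 1 mM GSH, 0.5 mM CHP, 0.5 mM NADPH and 100 nM glutathione reductase; NADPH fluorescence (340/450 nm) was read at 0 and 15 min.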

Molecules are shown by their SMILES. Results filed as inconclusive are left out. Entries that show only a call come without a potency. The source made the active and inactive calls. Calls follow the shape of the dose curve; as a rule, active = well fitted curve in the direction sought with a large enough effect; inconclusive = small, poorly fitted or top-dose-only effect, or another doubt; inactive = no such curve, though single readings can be large; an effect the other way counts as inactive or inconclusive.

Glutathione peroxidase 1 (Homo sapiens), sequence (P07203 whole entry, looked up): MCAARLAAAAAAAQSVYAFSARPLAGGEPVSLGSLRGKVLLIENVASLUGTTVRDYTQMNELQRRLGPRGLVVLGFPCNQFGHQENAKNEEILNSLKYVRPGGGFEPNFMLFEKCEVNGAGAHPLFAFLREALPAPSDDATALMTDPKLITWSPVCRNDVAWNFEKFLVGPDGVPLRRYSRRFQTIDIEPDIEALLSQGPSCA

In the case of `COc1ccc2c(O[C@H]3CC4C(=O)N(C)CCCC/C=C\[C@@H]5C[C@@]5(C(=O)NS(=O)(=O)C5CC5)NC(=O)[C@@H]4C3)cc(-c3nc(C(C)C)cs3)nc2c1C` (some centres not stated), the Potency result in assay [1] and in assay [2] was “inactive” in each case.

The values are drawn from PubChem BioAssay (NCATS).
